Results as given in PubChem BioAssay AID1159580 (chemical genetic matrix, 2015).
Values joined by “and” are separate entries in the source; they are usually repeats but may differ in a detail not shown here. Equal entries are not always repeated. Out of some 5,500 compounds screened, about 2,000 (36%) were called active. Not shown: some 18% with an inconclusive outcome. Rule as the data show it: active = normalized growth mostly below about 0.91 (no sharp cut-off); inconclusive = no clear call, values can overlap the other calls; inactive = mostly above about 0.92. This is one part of the list. Where a structure was tested more than once in an assay, its records may differ in their call.

Test: chemical genetic growth profiling, strain panel (AID 1159580);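 also: tested at 20 µM; growth read once vehicle control cultures reached saturation at 30 °C; 1 = growth at the plate median or of vehicle wells; lower values mean less growth of the strain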
Conditions: growth OD

Question: Which results are given for CSc1ccc2c(c1)C(N1CCN(C)CC1)Cc1ccccc1S2 (configuration not stated)?
Answer: normalized growth (S. cerevisiae deletion strains, locus YAL013W, strain DEP1, stronger effect = lower value): 0.916 (inactive); normalized growth (S. cerevisiae deletion strains, locus YAL040C, strain CLN3, stronger effect = lower value): 1 (inactive); normalized growth (S. cerevisiae deletion strains, locus YBR021W, strain FUR4, stronger effect = lower value): 0.364 (active); normalized growth (S. cerevisiae deletion strains, locus YBR229C, strain ROT2, stronger effect = lower value): 1.01 (inactive); normalized growth (S. cerevisiae deletion strains, locus YCL029C, strain bik1, stronger effect = lower value): 0.987 (inactive); normalized growth (S. cerevisiae deletion strains, locus YCL061C, strain MRC1 (second series), stronger effect = lower value): 0.532 (active); normalized growth (S. cerevisiae deletion strains, locus YDL035C, strain GPR1, stronger effect = lower value): 0.755 (active); normalized growth (S. cerevisiae deletion strains, locus YDL074C, strain BRE1, stronger effect = lower value): 0.584 (active); normalized growth (S. cerevisiae deletion strains, locus YDL101C, strain DUN1, stronger effect = lower value): 0.537 (active); normalized growth (S. cerevisiae deletion strains, locus YDL134C, strain PPH21, stronger effect = lower value): 0.631 (active); normalized growth (S. cerevisiae deletion strains, locus YDL185W, strain tfp1, stronger effect = lower value): 1.01 (inactive); normalized growth (S. cerevisiae deletion strains, locus YDL192W, strain arf1, stronger effect = lower value): 0.102 (active); normalized growth (S. cerevisiae deletion strains, locus YDR101C, strain arx1, stronger effect = lower value): 0.929 (inactive); normalized growth (S. cerevisiae deletion strains, locus YDR150W, strain NUM1, stronger effect = lower value): 1 (inactive); normalized growth (S. cerevisiae deletion strains, locus YDR162C, strain NBP2, stronger effect = lower value): 0.139 (active); normalized growth (S. cerevisiae deletion strains, locus YDR318W, strain mcm21, stronger effect = lower value): 0.807 (active); normalized growth (S. cerevisiae deletion strains, locus YDR363W, strain ESC2, stronger effect = lower value): 0.889 (inactive); normalized growth (S. cerevisiae deletion strains, locus YDR388W, stronger effect = lower value): 0.659 (active); normalized growth (S. cerevisiae deletion strains, locus YDR502C, strain sam2, stronger effect = lower value): 0.859 (active); normalized growth (S. cerevisiae deletion strains, locus YEL061C, strain CIN8, stronger effect = lower value): 0.975 (inactive); normalized growth (S. cerevisiae deletion strains, locus YER002W, strain NOP16, stronger effect = lower value): 1.07 (inactive); normalized growth (S. cerevisiae deletion strains, locus YER110C, stronger effect = lower value): 0.976 (inactive); normalized growth (S. cerevisiae deletion strains, locus YER155C, strain BEM2, stronger effect = lower value): 1.02 (inactive); normalized growth (S. cerevisiae deletion strains, locus YER167W, strain BCK2, stronger effect = lower value): 0.937 (inactive); normalized growth (S. cerevisiae deletion strains, locus YGL078C, strain dbp3, stronger effect = lower value): 0.991 (inactive); normalized growth (S. cerevisiae deletion strains, locus YGL086W, strain mad1, stronger effect = lower value): 0.741 (active); normalized growth (S. cerevisiae deletion strains, locus YGL248W, strain PDE1, stronger effect = lower value): 0.712 (active); normalized growth (S. cerevisiae deletion strains, locus YGR078C, strain PAC10, stronger effect = lower value): 0.833 (active); normalized growth (S. cerevisiae deletion strains, locus YGR135W, strain pre9, stronger effect = lower value): 0.753 (active); normalized growth (S. cerevisiae deletion strains, locus YGR229C, strain SMI1, stronger effect = lower value): 0.142 (active); normalized growth (S. cerevisiae deletion strains, locus YGR252W, strain gcn5, stronger effect = lower value): 0.254 (active); normalized growth (S. cerevisiae deletion strains, locus YHR030C, strain SLT2, stronger effect = lower value): 0.655 (active); normalized growth (S. cerevisiae deletion strains, locus YHR079C, strain IRE1 (second series), stronger effect = lower value): 0.911 (active); normalized growth (S. cerevisiae deletion strains, locus YHR094C, strain hxt1, stronger effect = lower value): 0.993 (inactive); normalized growth (S. cerevisiae deletion strains, locus YHR129C, strain ARP1, stronger effect = lower value): 0.99 (inactive); normalized growth (S. cerevisiae deletion strains, locus YHR200W, strain rpn10, stronger effect = lower value): 0.959 (inactive); normalized growth (S. cerevisiae deletion strains, locus YIL066C, strain RNR3, stronger effect = lower value): 0.759 (active); normalized growth (S. cerevisiae deletion strains, locus YIL073C, strain SPO22, stronger effect = lower value): 0.437 (active); normalized growth (S. cerevisiae deletion strains, locus YIL125W, strain kgd1, stronger effect = lower value): 0.977 (inactive); normalized growth (S. cerevisiae deletion strains, locus YIR030C, strain dcg1, stronger effect = lower value): 0.958 (inactive); normalized growth (S. cerevisiae deletion strains, locus YJL095W, strain BCK1, stronger effect = lower value): 0.537 (active); normalized growth (S. cerevisiae deletion strains, locus YJL134W, strain LCB3, stronger effect = lower value): 1.01 (inactive); normalized growth (S. cerevisiae deletion strains, locus YJL168C, strain set2, stronger effect = lower value): 0.947 (inactive); normalized growth (S. cerevisiae deletion strains, locus YJL187C, strain SWE1 (second series), stronger effect = lower value): 0.658 (active); normalized growth (S. cerevisiae deletion strains, locus YJR043C, strain POL32, stronger effect = lower value): 0.92 (inactive); normalized growth (S. cerevisiae deletion strains, locus YJR075W, strain HOC1, stronger effect = lower value): 0.834 (active); normalized growth (S. cerevisiae deletion strains, locus YKL009W, strain mrt4, stronger effect = lower value): 0.962 (inactive); normalized growth (S. cerevisiae deletion strains, locus YKL068W, stronger effect = lower value): 0.999 (inactive); normalized growth (S. cerevisiae deletion strains, locus YKL085W, strain MDH1 (second series), stronger effect = lower value): 0.987 (inactive); normalized growth (S. cerevisiae deletion strains, locus YKL085W, strain MDH1, stronger effect = lower value): 0.987 (inactive); normalized growth (S. cerevisiae deletion strains, locus YKL190W, strain CNB1, stronger effect = lower value): 0.657 (active); normalized growth (S. cerevisiae deletion strains, locus YKR001C, strain vps1, stronger effect = lower value): 0.0823 (active); normalized growth (S. cerevisiae deletion strains, locus YLR039C, strain RIC1, stronger effect = lower value): 1.54 [resistant] (active); normalized growth (S. cerevisiae deletion strains, locus YLR058C, strain SHM2, stronger effect = lower value): 0.77 (active); normalized growth (S. cerevisiae deletion strains, locus YLR102C, strain apc9, stronger effect = lower value): 0.987 (inactive); normalized growth (S. cerevisiae deletion strains, locus YLR262C, strain YPT6, stronger effect = lower value): 1.56 [resistant] (active); normalized growth (S. cerevisiae deletion strains, locus YLR268W, strain sec22, stronger effect = lower value): 0.901 (inactive); normalized growth (S. cerevisiae deletion strains, locus YLR330W, strain CHS5, stronger effect = lower value): 0.994 (inactive); normalized growth (S. cerevisiae deletion strains, locus YLR342W, strain FKS1 (second series), stronger effect = lower value): 0.2 (active); normalized growth (S. cerevisiae deletion strains, locus YLR418C, strain cdc73, stronger effect = lower value): 0.575 (active); normalized growth (S. cerevisiae deletion strains, locus YML032C, strain rad52, stronger effect = lower value): 0.894 (active); normalized growth (S. cerevisiae deletion strains, locus YML124C, strain tub3, stronger effect = lower value): 0.995 (inactive); normalized growth (S. cerevisiae deletion strains, locus YMR078C, strain ctf18, stronger effect = lower value): 0.993 (inactive); normalized growth (S. cerevisiae deletion strains, locus YMR223W, strain ubp8, stronger effect = lower value): 0.779 (active); normalized growth (S. cerevisiae deletion strains, locus YMR263W, strain SAP30, stronger effect = lower value): 0.917 (inactive); normalized growth (S. cerevisiae deletion strains, locus YMR307W, strain GAS1, stronger effect = lower value): 0.514 (active) and 0.999 (inactive); normalized growth (S. cerevisiae deletion strains, locus YNL067W, strain RPL9B, stronger effect = lower value): 0.914 (inactive); normalized growth (S. cerevisiae deletion strains, locus YNL128W, strain TEP1, stronger effect = lower value): 0.771 (active) and 1.09 (inactive); normalized growth (S. cerevisiae deletion strains, locus YNL153C, strain GIM3, stronger effect = lower value): 0.747 (active); normalized growth (S. cerevisiae deletion strains, locus YNL175C, strain NOP13, stronger effect = lower value): 1.02 (inactive); normalized growth (S. cerevisiae deletion strains, locus YNL197C, strain WHI3, stronger effect = lower value): 1.06 (inactive); normalized growth (S. cerevisiae deletion strains, locus YNL224C, strain SQS1, stronger effect = lower value): 1.01 (inactive); normalized growth (S. cerevisiae deletion strains, locus YNL233W, strain BNI4, stronger effect = lower value): 0.696 (active); normalized growth (S. cerevisiae deletion strains, locus YNL250W, strain rad50, stronger effect = lower value): 1.01 (inactive); normalized growth (S. cerevisiae deletion strains, locus YNL271C, strain bni1, stronger effect = lower value): 0.977 (inactive); normalized growth (S. cerevisiae deletion strains, locus YNL298W, strain CLA4, stronger effect = lower value): 0.979 (inactive); normalized growth (S. cerevisiae deletion strains, locus YNL307C, strain MCK1, stronger effect = lower value): 0.791 (active); normalized growth (S. cerevisiae deletion strains, locus YNL322C, strain KRE1, stronger effect = lower value): 0.773 (active); normalized growth (S. cerevisiae deletion strains, locus YNR052C, strain pop2, stronger effect = lower value): 0.705 (active); normalized growth (S. cerevisiae deletion strains, locus YOL006C, strain TOP1, stronger effect = lower value): 0.413 (active); normalized growth (S. cerevisiae deletion strains, locus YOL012C, strain htz1): 0.27 (inactive); normalized growth (S. cerevisiae deletion strains, locus YOL147C, strain pex11, stronger effect = lower value): 0.944 (inactive); normalized growth (S. cerevisiae deletion strains, locus YOR061W, strain CKA2, stronger effect = lower value): 0.122 (active); normalized growth (S. cerevisiae deletion strains, locus YOR069W, strain VPS5, stronger effect = lower value): 1 (inactive); normalized growth (S. cerevisiae deletion strains, locus YOR083W, strain WHI5 (second series), stronger effect = lower value): 0.745 (active); normalized growth (S. cerevisiae deletion strains, locus YOR136W, strain idh2, stronger effect = lower value): 0.938 (inactive); normalized growth (S. cerevisiae deletion strains, locus YOR144C, strain elg1, stronger effect = lower value): 1.01 (inactive); normalized growth (S. cerevisiae deletion strains, locus YOR184W, strain ser1, stronger effect = lower value): 0.82 (active); normalized growth (S. cerevisiae deletion strains, locus YOR316C, strain cot1, stronger effect = lower value): 0.986 (inactive); normalized growth (S. cerevisiae deletion strains, locus YPL055C, strain LGE1, stronger effect = lower value): 0.596 (active) and 0.806 (active); normalized growth (S. cerevisiae deletion strains, locus YPL241C, strain CIN2, stronger effect = lower value): 0.996 (inactive); normalized growth (S. cerevisiae deletion strains, locus YPR119W, strain clb2, stronger effect = lower value): 0.988 (inactive); normalized growth (S. cerevisiae deletion strains, locus YPR141C, strain kar3, stronger effect = lower value): 0.998 (inactive); normalized growth (S. cerevisiae deletion strains, locus YPR163C, strain tif3, stronger effect = lower value): 0.0814 (active); normalized growth (S. cerevisiae deletion strains, locus YPR167C, strain met16, stronger effect = lower value): 0.986 (inactive); normalized growth (S. cerevisiae deletion strains, strain wtn01, stronger effect = lower value): 0.717 (active); normalized growth (S. cerevisiae strains, strain wild type, stronger effect = lower value): 0.698 (active)
